Assay [1] is described as follows: qHTS assay to identify small molecule antagonists of the glucocorticoid receptor (GR) signaling pathway - cell viability counter screen (AID 720693; further: nearly all actives have a fitted effect of over 55% in size). (Quantitative high-throughput screening tests each substance at several concentrations.)
Assay [2] in a line: qHTS assay for identifying genotoxic compounds that show differential cytotoxicity against isogenic chicken DT40 cell lines with known DNA damage response pathways - wild type cell line (AID 743012). Further: nearly all actives have a fitted effect of over 60% in size. Further: potency means the concentration at half of the fitted maximal effect. An outline of the steps: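 First, wild type DT40 cells were plated at 300 per well and equilibrated about 0.5 h at 37 C/5% CO2. Next, compounds in DMSO were added and exposure lasted 40 h. Finally, CellTiter-Glo was added for 30 min at room temperature and luminescence recorded.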

Assay [3] is described as follows: qHTS assay for identifying genotoxic compounds that show differential cytotoxicity against isogenic chicken DT40 cell lines with known DNA damage response pathways - Rev3 mutant cell line (AID 743014). Further: nearly all actives have a fitted effect of over 55% in size. Further: potency means the concentration at half of the fitted maximal effect.
Assay [4] in a line: qHTS assay for identifying genotoxic compounds that show differential cytotoxicity against isogenic chicken DT40 cell lines with known DNA damage response pathways - Rad54/Ku70 mutant cell line (AID 743015). Further: nearly all actives have a fitted effect of over 60% in size. Further: potency means the concentration at half of the fitted maximal effect.
Assay [5] can be described thus: qHTS assay to identify small molecule antagonists of the estrogen receptor alpha (ER-alpha) signaling pathway - cell viability counter screen (AID 743074; calls by dose curve;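 further: HEK293 cells carrying ER-alpha-UAS-bla reporter stimulated with 17beta-estradiol; nearly all actives have a fitted effect of over 45% in size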).
Assay [6] can be described thus: qHTS assay to identify small molecule antagonists of the estrogen receptor alpha (ER-alpha) signaling pathway using the BG1 cell line - cell viability counter screen (AID 743081).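 Further: compound given together with 17beta-estradiol as the ER stimulus; nearly all actives have a fitted effect of over 45% in size.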
Assay [7] addresses Aromatase (Homo sapiens) (UniProt P11511). The experiment in a line: qHTS assay to identify aromatase inhibitors (AID 743083). Further: nearly all actives have a fitted effect of over 55% in size. Further: potency means the concentration at half of the fitted maximal effect.
Assay [8] is described as follows: qHTS assay to identify small molecule antagonists of the androgen receptor (AR) signaling pathway using the MDA cell line - cell viability counter screen (AID 743041; further: nearly all actives have a fitted effect of over 45% in size). An outline of the steps: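 MDA-kb2 AR-luc cells (MMTV-luciferase, AR/GR responsive) treated with compounds plus R1881 agonist for 16 h at 37C. CellTiter-Fluor added at 15.5 h; fluorescence read after 30 min in the same wells.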

Assay [9] in a line: qHTS assay to identify small molecule antagonists of the thyroid receptor (TR) signaling pathway - cell viability counter screen (AID 743064). Further: nearly all actives have a fitted effect of over 50% in size. Further: potency means the concentration at half of the fitted maximal effect. Put shortly:
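GH3.TRE-Luc cells, 4 h pre-plating; cpd + T3 1 nM final; 37 °C 23.5 h; CellTiter-Fluor 30 min; fluorescence read.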

Assay [10] can be described thus: qHTS assay to identify small molecule antagonists of the thyroid receptor (TR) signaling pathway (AID 743065). Further: nearly all actives have a fitted effect of over 55% in size. Put shortly:
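GH3.TRE-Luc rat pituitary cells (two TREs driving luciferase) were dosed with compound, then stimulated with 1 nM T3 (final) for 23.5 h at 37 C. ONE-Glo luminescence was the read-out, with CellTiter-Fluor fluorescence as the cytotoxicity counter-screen.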

The subject of assay [11] is thyroid hormone receptor (rat, GH3 cells). The assay can be described thus: qHTS assay to identify small molecule agonists of the thyroid receptor (TR) signaling pathway (AID 743066; calls by dose curve).
The target of assay [12] is Estrogen receptor (Homo sapiens) (UniProt P03372). The experiment in a line: qHTS assay to identify small molecule antagonists of the estrogen receptor alpha (ER-alpha) signaling pathway (AID 743069; active means well fitted curve in the direction sought with a large enough effect in the signal ratio in the repeat runs, not every such curve was filed as active; inconclusive means weak or mixed curves, or effect the other way; inactive means no such curve, though single readings can be large or run the other way; the % refers to the signal ratio). An outline of the steps:
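HEK293 ER-alpha-UAS-bla GripTite cells, held overnight in 2% charcoal-stripped FBS, 5,000 cells/well, preincubated 4 h, then compound plus 17beta-estradiol for 18 h at 37C. Beta-lactamase read by LiveBLAzer B/G FRET substrate, 2 h at room temperature.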

For assay [13] the target is unchanged. The assay can be described thus: qHTS assay to identify small molecule agonists of the estrogen receptor alpha (ER-alpha) signaling pathway (AID 743075; calls by dose curve; further: potency means the concentration at half of the fitted maximal effect).
Assay [14] shares this target. The assay can be described thus: qHTS assay to identify small molecule agonists of the estrogen receptor alpha (ER-alpha) signaling pathway using the BG1 cell line (AID 743079). Further: nearly all actives have a fitted effect of over 20% in size. Further: potency means the concentration at half of the fitted maximal effect.
Assay [15] is described as follows: qHTS assay to identify small molecule antagonists of the estrogen receptor alpha (ER-alpha) signaling pathway using the BG1 cell line (AID 743080; calls by dose curve;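 further: BG1 cells stimulated with 17beta-estradiol alongside compound; nearly all actives have a fitted effect of over 25% in size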). An outline of the steps:
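BG1-Luc-4E2 cells (endogenous full-length ER-alpha, 4xERE luciferase) hormone-starved 5 days in charcoal-stripped FBS, plated 4,000/well for 24 h, then compound plus 17beta-estradiol for 21.5 h at 37 C; ONE-Glo luminescence read.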

Assay [16] can be described thus: qHTS assay to identify small molecule antagonists of the androgen receptor (AR) signaling pathway - cell viability counter screen (AID 743033; further: nearly all actives have a fitted effect of over 45% in size).
Assay [17] addresses Androgen receptor (Homo sapiens) (UniProt P10275). The assay can be described thus: qHTS assay to identify small molecule agonists of the androgen receptor (AR) signaling pathway (AID 743036; active means well fitted activation curve with a large enough effect in the signal ratio in the repeat runs, with a control signal flat, not every such curve was filed as active; inconclusive means weak or mixed curves, or effect the other way; inactive means no such curve, though single readings can be large or run the other way; the % refers to the signal ratio). An outline of the steps:
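AR-bla HEK293 cells, 2,000/well; 4 h preincubation 37C/5% CO2; compound (DMSO) 16 h at 37C; LiveBLAzer B/G FRET substrate 2 h RT; fluorescence intensity read-out.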

The target is the same in assay [18]. The experiment in a line: qHTS assay to identify small molecule agonists of the androgen receptor (AR) signaling pathway using the MDA cell line (AID 743040; further: nearly all actives have a fitted effect of over 20% in size). Particulars: MDA-kb2 AR-luc cells, MMTV luciferase, 16 h; activity change: at 70.3 µM (top of the series), stronger effect = higher value. Put shortly: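 MDA-kb2 breast carcinoma cells carrying MMTV-luciferase (responsive to AR and GR), plated 5 h then treated 16 h with compounds at 37C, 0% CO2. Read-out was ONE-Glo luminescence after 30 min at room temperature.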

Assay [19] has the same target. The assay can be described thus: qHTS assay to identify small molecule antagonists of the androgen receptor (AR) signaling pathway using the MDA cell line (AID 743042; further: nearly all actives have a fitted effect of over 55% in size; further: potency means the concentration at half of the fitted maximal effect). An outline of the steps:
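MDA-kb2 breast carcinoma cells carrying MMTV-luciferase (AR/GR responsive) were co-treated with compounds and the agonist R1881 for 16 h at 37C. Inhibition read as ONE-Glo luminescence; CellTiter-Fluor fluorescence measured in parallel for cytotoxicity.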

Assay [20] shares this target. The assay can be described thus: qHTS assay to identify small molecule antagonists of the androgen receptor (AR) signaling pathway (AID 743035; active means well fitted inhibition curve with a large enough effect in the signal ratio in the repeat runs, not every such curve was filed as active; inconclusive means weak or mixed curves, or effect the other way; inactive means no such curve, though single readings can be large or run the other way; the % refers to the signal ratio). An outline of the steps: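 Beta-lactamase FRET read (2 h RT incubation with LiveBLAzer B/G) following 16 h of compound plus R1881 treatment of AR-UAS-bla HEK293 cells, which had been pre-incubated 4 h at 37C.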

Where “and” joins values, the source holds several entries; their conditions need not be identical. Identical values can stand only once. Where a structure was tested more than once in an assay, its records may differ in their call. Calls of active or inactive are those of the source. Unless noted, the call rests on the fitted dose curve; in most records, active means well fitted curve in the direction sought with a large enough effect in the repeat runs; inconclusive means weak or mixed curves; inactive means no such curve, though single readings can be large; an effect the other way counts as inactive or inconclusive.

Sequence of Aromatase (Homo sapiens) (P11511 whole entry, looked up): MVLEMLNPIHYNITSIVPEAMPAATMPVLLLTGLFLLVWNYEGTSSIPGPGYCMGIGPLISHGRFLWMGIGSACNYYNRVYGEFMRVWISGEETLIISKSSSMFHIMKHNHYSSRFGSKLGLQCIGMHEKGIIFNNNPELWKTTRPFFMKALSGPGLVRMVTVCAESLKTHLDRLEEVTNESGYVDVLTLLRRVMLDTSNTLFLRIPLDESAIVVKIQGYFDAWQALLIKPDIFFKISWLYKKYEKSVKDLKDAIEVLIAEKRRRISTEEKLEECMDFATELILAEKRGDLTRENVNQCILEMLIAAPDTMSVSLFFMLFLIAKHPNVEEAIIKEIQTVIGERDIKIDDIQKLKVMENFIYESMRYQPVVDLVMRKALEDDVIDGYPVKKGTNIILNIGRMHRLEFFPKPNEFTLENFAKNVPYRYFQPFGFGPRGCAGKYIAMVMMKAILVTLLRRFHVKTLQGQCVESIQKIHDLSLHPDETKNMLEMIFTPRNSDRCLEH
Sequence of Androgen receptor (Homo sapiens) (P10275 whole entry, looked up): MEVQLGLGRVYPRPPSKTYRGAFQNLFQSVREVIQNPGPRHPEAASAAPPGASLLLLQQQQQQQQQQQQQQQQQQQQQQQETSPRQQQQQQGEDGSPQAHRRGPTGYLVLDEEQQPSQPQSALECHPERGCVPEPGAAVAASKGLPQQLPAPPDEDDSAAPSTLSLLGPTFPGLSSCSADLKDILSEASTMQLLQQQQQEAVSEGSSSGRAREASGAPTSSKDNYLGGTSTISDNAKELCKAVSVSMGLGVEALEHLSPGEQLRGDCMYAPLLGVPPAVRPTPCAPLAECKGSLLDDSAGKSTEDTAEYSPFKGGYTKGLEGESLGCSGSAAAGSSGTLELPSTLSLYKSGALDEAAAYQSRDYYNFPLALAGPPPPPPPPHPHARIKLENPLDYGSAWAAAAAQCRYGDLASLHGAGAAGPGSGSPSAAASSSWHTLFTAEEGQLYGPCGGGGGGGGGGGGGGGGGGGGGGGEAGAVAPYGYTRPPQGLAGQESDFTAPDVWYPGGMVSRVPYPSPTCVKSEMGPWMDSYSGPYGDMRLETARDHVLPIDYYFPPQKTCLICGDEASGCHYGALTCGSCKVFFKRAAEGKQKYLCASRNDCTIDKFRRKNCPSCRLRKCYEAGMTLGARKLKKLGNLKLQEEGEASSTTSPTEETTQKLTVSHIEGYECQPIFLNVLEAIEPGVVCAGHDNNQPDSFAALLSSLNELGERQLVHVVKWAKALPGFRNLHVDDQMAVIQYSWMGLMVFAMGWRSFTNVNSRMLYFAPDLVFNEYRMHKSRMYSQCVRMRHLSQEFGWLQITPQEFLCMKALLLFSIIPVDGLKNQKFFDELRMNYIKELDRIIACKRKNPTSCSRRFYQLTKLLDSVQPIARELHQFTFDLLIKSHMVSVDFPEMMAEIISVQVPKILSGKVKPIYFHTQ
Sequence of Estrogen receptor (Homo sapiens) (P03372 whole entry, looked up): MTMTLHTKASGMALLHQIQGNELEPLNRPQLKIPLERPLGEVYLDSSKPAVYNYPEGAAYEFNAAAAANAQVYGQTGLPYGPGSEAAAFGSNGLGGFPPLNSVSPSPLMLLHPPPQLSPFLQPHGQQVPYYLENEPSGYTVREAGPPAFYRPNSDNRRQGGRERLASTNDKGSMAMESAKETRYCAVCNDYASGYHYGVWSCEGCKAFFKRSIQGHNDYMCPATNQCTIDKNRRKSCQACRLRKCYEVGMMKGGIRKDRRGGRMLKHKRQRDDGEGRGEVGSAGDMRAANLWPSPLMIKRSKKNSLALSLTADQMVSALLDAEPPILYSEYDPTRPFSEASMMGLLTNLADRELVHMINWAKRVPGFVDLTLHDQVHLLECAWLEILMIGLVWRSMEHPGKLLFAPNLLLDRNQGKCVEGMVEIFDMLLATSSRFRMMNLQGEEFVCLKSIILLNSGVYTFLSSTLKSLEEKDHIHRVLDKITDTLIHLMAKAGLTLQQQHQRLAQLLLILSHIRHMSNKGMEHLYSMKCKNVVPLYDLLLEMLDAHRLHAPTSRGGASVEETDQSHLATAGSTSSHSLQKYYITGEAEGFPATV

Take `Nc1ccc(-c2ccc(N)c(N)c2)cc1N`: the Potency result in assay [1], in assay [5] and in [6] was “inactive” throughout. Besides, the Potency is 60.9 µM (active) and 9.69 µM (active) in [2]; 60.9 µM (active) and 12.2 µM (active) in assay [3]; 68.4 µM (active) and 12.2 µM (active) in [4]; 6.09 µM (active) and inactive in assay [7].
As for `N[C@@H](Cc1ccc(N(CCCl)CCCl)cc1)C(=O)O`, the Potency result in assay [1], in assay [8] and in assay [6] was “inactive” in each case. The Potency in assay [2] was 944 nM (active) and 8.28 µM (active); in [3] it was 75 nM (active) and 117 nM (active); in assay [4] it was 2.37 µM (active) and 8.28 µM (active); in assay [9], 10.6 µM (active) and 26.2 µM (active).
As to `O=S(=O)(Oc1ccc(Cl)cc1)c1ccc(Cl)cc1`, the Potency result in [1], in assay [2], in [3], in assay [4], in assay [9] and in assay [10] was “inactive” each time. The Potency entry in assay [11], in assay [12], in assay [5], in assay [13], in assay [14] and in [15] was “inactive” throughout. In addition, the Potency entry in assay [6] and in assay [7] was “inactive” in each case.
On to `O=[N+]([O-])c1c(Cl)c(Cl)c(Cl)c(Cl)c1Cl`, for which the Potency in assay [2] is 61.1 µM (active); in [4], “inactive and 61.1 µM (active)”; in assay [19], “inactive and 43.3 µM (active)”; in assay [9], 54.5 µM (active); in assay [7], “inactive and 61.1 µM (active)”. For the same compound, the Potency entry in assay [3], in assay [16], in assay [17], in [18], in assay [11] and in assay [12] was “inactive” throughout. Further, the Potency result in assay [5], in assay [13], in assay [14], in assay [15] and in assay [6] was “inactive” each time.
On to `CCN(CC)N=O`, for which the Potency entry in assay [1], in [2], in [3], in [4], in assay [8] and in assay [9] was “inactive” in each case. In addition, the Potency result in [10], in [11], in [5], in assay [6] and in assay [7] was “inactive” in each case.
Regarding `CNC(=O)N(C)c1nnc(C(C)(C)C)s1`, the Potency entry in [1], in assay [2], in assay [3], in assay [4], in assay [8] and in assay [9] was “inactive” in each case. Further, the Potency entry in [10], in [11], in assay [5], in assay [13], in assay [14] and in assay [15] was “inactive” throughout. Moreover, the Potency entry in assay [6] and in [7] was “inactive” in each case.
Turning to `Nn1cnnc1`, the Potency result in assay [2], in assay [3], in assay [4], in [16], in assay [8] and in [9] was “inactive” throughout. Moreover, the Potency result in [10], in assay [11], in assay [12], in assay [5], in [13] and in assay [14] was “inactive” in each case. Also, the Potency entry in assay [15], in [6] and in assay [7] was “inactive” in each case.
As to `C=C(C)C(=O)OCC1CO1` (stereo not drawn), the Potency entry in assay [2], in assay [3], in assay [4], in [16], in [8] and in assay [9] was “inactive” each time. In addition, the Potency result in assay [10], in assay [11], in assay [12], in assay [5], in assay [13] and in [14] was “inactive” each time. The Potency entry in assay [15], in assay [6] and in assay [7] was “inactive” throughout.
For the compound `CC(C)(C)c1ccccc1O`, the Potency result in assay [1], in [4], in assay [16], in assay [8], in assay [9] and in assay [10] was “inactive” throughout. For the same compound, the Potency result in assay [11], in assay [5], in assay [6] and in [7] was “inactive” throughout. For the same compound, the Potency in [3] was 61.1 µM (active).
For the compound `O=C(O)CC[N+](=O)[O-]`, the Potency in assay [2] is 70.8 µM (active) and inactive. Also, the Potency result in assay [3], in assay [4], in assay [16], in assay [20], in [17] and in [18] was “inactive” each time. The Potency result in assay [19], in [9], in assay [10], in [11], in [5] and in assay [6] was “inactive” throughout. The Potency result in assay [7] is “inactive”.
Take `CC(C)c1ccc(CO)cc1`: the Potency result in assay [1], in assay [2], in assay [3], in assay [4], in assay [20] and in assay [8] was “inactive” in each case. Besides, the Potency result in [9], in assay [10], in [11], in assay [5], in assay [15] and in assay [6] was “inactive” in each case. Also, the Potency result in [7] is “inactive”. Also, the Potency in assay [13] is 43.7 µM [inconclusive] (active) and inactive; in assay [14], 54.5 µM (active) and inactive.
Turning to `NC(=S)Nc1ccccc1`, the Potency result in assay [1], in assay [2], in assay [3], in assay [4], in [8] and in [9] was “inactive” in each case. Besides, the Potency result in assay [10], in [11], in [12], in [5], in [13] and in assay [14] was “inactive” throughout. Moreover, the Potency entry in [15], in [6] and in assay [7] was “inactive” throughout.
As for `CN(C)C(=O)Nc1ccc(Cl)cc1`, the Potency entry in [1], in [2], in [8], in assay [9], in assay [10] and in assay [11] was “inactive” each time. In addition, the Potency result in [5], in assay [6] and in assay [7] was “inactive” throughout.

These data come from PubChem BioAssay (Tox21).
